Results on two compounds are retold here after ChEMBL document CHEMBL1961873, “Compounds: GSK PKIS; Assays: Nanosyn kinase panel” (2012).

Assay [1] deals with Protein kinase C gamma type (Homo sapiens) (UniProt P05129). Conditions: at 1 µM.
In assay [2] the target is T1, Protein kinase C iota type (Homo sapiens) (UniProt P41743).
T1 sequence (whole entry): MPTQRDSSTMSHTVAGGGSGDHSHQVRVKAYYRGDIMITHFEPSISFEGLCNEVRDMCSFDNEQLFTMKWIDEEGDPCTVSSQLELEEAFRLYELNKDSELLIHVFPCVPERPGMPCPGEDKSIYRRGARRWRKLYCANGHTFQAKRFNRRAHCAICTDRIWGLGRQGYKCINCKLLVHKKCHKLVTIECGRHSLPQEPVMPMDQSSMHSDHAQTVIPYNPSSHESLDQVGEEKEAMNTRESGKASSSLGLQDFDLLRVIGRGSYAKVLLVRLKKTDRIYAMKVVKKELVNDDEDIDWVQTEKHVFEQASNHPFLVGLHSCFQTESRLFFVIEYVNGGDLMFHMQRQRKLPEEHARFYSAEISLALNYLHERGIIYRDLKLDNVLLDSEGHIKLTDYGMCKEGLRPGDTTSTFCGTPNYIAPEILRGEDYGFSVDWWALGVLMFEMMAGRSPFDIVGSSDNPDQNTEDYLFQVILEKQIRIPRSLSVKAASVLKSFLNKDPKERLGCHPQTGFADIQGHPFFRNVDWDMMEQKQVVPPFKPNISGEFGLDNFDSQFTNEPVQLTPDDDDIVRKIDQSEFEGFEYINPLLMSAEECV
Conditions: at 0.1 µM.

Assay [3] has as its target T1, Protein kinase C iota type (Homo sapiens). The following applies: at 1 µM.
Assay [4] deals with Protein kinase C theta type (Homo sapiens) (UniProt Q04759). Conditions: at 0.1 µM.
Protein kinase C theta type (Homo sapiens), sequence (Q04759 whole entry, looked up): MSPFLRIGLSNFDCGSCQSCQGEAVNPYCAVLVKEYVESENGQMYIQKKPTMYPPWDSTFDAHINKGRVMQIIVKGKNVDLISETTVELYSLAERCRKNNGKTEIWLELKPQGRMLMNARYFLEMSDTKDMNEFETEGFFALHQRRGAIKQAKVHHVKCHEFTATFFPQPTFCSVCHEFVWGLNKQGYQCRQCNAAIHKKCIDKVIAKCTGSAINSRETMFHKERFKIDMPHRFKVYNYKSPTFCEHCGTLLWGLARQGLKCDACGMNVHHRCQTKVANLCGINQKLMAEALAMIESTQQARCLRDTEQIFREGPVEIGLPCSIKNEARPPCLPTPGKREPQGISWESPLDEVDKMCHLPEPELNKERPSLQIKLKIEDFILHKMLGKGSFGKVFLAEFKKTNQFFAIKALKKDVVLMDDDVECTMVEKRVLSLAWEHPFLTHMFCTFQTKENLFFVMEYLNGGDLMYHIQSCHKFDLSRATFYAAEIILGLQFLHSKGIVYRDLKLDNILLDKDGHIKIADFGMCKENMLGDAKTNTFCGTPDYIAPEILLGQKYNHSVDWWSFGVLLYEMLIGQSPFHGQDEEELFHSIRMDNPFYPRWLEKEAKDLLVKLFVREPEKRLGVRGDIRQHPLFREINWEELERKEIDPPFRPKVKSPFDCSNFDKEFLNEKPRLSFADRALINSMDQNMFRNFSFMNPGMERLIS
Assay [5] shares this target. The following applies: at 1 µM.
Assay [6] concerns the target Protein kinase C beta type (Homo sapiens) (UniProt P05771). The following applies: at 0.1 µM.
For assay [7] the target is unchanged. Conditions: at 1 µM.
The target in assay [8] is T2, Serine/threonine-protein kinase D1 (Homo sapiens) (UniProt Q15139).
T2 sequence (whole entry): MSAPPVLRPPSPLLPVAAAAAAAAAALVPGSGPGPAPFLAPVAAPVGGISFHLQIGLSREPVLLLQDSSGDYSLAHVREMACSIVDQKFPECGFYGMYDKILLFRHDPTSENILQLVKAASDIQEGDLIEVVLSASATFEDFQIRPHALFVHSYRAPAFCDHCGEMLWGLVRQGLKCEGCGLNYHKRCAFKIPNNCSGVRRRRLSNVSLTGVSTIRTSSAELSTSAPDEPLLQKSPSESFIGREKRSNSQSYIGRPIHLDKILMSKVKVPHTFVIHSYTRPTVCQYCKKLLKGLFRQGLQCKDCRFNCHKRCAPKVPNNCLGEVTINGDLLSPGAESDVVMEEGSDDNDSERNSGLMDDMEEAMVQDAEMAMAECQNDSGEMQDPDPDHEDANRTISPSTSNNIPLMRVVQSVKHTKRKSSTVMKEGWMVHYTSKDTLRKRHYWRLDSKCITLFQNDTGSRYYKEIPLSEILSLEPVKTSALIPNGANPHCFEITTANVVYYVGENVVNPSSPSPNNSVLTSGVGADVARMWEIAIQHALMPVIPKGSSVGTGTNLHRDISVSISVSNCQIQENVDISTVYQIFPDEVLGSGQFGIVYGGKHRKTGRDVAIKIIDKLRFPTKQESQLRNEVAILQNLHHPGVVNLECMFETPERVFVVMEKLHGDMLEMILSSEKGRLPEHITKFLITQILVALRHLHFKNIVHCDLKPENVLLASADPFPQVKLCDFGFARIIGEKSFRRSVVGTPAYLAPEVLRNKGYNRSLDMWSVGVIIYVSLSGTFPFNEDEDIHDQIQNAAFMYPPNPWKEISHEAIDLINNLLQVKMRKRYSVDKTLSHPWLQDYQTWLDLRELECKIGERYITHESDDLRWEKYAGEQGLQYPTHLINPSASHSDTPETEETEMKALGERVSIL
The following applies: at 0.1 µM.

The target in assay [9] is T2, Serine/threonine-protein kinase D1 (Homo sapiens). The following applies: at 1 µM.
For assay [10], the target named is T3, Serine/threonine-protein kinase D2 (Homo sapiens) (UniProt Q9BZL6).
T3 sequence (whole entry): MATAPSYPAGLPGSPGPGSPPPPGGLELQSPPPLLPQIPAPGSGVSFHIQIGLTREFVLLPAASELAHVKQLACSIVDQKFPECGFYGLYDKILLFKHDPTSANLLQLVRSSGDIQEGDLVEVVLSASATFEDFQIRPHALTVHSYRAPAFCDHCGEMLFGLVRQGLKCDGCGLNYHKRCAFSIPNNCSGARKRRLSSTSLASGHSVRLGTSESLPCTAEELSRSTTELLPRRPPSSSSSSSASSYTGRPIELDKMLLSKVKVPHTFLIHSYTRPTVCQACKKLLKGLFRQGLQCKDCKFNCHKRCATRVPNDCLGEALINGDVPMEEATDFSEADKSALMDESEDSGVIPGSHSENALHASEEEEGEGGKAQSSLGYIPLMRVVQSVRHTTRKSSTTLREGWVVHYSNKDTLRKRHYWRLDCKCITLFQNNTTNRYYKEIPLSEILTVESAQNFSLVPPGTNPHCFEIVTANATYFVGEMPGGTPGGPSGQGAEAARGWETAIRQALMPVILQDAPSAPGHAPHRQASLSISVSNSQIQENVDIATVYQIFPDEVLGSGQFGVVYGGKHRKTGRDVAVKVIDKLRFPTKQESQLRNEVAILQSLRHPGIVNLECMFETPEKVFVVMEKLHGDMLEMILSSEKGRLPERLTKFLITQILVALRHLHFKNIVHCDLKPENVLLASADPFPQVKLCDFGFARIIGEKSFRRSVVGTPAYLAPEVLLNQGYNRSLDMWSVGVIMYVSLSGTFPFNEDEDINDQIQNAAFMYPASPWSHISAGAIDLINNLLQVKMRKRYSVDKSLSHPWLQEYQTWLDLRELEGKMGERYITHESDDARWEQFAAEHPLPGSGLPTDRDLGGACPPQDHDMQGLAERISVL
The following applies: at 0.1 µM.

Assay [11] deals with T3, Serine/threonine-protein kinase D2 (Homo sapiens). Conditions: at 1 µM.
In assay [12] the target is T4, Serine/threonine-protein kinase D3 (Homo sapiens) (UniProt O94806).
T4 sequence (whole entry): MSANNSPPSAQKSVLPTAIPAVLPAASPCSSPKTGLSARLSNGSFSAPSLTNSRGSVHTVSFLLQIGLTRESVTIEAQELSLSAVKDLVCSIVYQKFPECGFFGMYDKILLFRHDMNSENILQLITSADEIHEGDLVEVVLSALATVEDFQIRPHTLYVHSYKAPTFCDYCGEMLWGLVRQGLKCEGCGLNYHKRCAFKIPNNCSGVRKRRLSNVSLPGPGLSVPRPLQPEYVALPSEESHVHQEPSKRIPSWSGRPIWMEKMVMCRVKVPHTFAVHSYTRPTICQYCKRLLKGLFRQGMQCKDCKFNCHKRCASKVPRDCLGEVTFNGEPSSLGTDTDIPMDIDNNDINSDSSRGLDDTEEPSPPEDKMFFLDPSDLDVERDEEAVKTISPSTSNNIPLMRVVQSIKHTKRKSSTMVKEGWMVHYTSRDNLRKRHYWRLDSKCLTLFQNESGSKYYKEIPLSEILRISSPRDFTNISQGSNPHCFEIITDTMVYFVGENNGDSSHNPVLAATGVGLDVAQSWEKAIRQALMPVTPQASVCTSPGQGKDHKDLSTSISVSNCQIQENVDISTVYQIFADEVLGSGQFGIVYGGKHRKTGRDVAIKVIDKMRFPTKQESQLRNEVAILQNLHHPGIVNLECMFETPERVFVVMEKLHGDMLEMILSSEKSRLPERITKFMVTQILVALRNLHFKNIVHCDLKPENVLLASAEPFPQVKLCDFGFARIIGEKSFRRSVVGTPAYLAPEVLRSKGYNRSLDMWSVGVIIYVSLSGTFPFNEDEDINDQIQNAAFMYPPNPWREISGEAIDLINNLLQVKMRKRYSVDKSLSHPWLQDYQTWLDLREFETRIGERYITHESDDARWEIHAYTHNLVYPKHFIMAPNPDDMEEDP
Conditions: at 0.1 µM.

Assay [13] addresses T4, Serine/threonine-protein kinase D3 (Homo sapiens). The following applies: at 1 µM.
Assay [14] concerns the target T5, cGMP-dependent protein kinase 1 (Homo sapiens) (UniProt Q13976).
T5 sequence (whole entry): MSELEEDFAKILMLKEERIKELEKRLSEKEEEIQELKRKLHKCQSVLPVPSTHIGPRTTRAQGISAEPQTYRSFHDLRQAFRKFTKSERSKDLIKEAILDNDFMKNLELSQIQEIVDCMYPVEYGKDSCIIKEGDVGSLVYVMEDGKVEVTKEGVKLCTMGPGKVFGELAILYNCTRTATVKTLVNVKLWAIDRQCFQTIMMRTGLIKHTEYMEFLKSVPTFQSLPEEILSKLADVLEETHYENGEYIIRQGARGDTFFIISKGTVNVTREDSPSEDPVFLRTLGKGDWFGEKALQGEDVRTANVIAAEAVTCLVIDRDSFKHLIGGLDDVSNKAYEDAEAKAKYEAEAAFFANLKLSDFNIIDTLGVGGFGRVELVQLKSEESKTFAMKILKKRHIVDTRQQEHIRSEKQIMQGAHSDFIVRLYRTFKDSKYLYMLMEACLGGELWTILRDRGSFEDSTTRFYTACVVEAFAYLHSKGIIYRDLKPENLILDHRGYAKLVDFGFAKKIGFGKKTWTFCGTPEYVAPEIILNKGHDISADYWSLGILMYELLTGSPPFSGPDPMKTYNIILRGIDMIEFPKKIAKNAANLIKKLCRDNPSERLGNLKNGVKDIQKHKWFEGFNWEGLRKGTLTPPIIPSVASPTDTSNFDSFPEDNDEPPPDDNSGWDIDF
The following applies: at 0.1 µM.

Assay [15] deals with T5, cGMP-dependent protein kinase 1 (Homo sapiens). Conditions: at 1 µM.
In assay [16] the target is T6, cGMP-dependent protein kinase 2 (Homo sapiens) (UniProt Q13237).
T6 sequence (whole entry): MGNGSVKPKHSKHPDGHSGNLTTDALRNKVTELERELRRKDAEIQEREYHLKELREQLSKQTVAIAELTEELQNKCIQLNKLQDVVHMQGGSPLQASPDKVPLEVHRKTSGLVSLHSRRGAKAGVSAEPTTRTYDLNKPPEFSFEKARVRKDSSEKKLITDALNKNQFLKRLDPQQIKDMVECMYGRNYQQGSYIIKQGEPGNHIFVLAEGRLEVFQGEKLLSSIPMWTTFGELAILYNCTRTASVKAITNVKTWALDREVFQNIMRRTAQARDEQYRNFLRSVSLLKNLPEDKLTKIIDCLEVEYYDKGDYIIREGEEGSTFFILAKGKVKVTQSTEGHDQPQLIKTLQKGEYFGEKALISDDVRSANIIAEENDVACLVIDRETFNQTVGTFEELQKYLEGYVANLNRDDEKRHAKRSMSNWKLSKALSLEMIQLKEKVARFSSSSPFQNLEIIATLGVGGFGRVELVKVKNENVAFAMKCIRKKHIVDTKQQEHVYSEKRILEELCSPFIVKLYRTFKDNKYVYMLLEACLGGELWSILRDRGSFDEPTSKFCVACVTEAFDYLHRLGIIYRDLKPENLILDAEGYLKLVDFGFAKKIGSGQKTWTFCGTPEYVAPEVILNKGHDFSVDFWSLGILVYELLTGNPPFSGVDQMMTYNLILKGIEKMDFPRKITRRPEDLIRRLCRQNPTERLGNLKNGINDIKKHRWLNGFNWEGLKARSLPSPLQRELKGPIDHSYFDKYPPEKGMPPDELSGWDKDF
Conditions: at 0.1 µM.

For assay [17], the target named is T6, cGMP-dependent protein kinase 2 (Homo sapiens). The following applies: at 1 µM.
Assay [18] addresses T7, cAMP-dependent protein kinase catalytic subunit PRKX (Homo sapiens) (UniProt P51817).
T7 sequence (whole entry): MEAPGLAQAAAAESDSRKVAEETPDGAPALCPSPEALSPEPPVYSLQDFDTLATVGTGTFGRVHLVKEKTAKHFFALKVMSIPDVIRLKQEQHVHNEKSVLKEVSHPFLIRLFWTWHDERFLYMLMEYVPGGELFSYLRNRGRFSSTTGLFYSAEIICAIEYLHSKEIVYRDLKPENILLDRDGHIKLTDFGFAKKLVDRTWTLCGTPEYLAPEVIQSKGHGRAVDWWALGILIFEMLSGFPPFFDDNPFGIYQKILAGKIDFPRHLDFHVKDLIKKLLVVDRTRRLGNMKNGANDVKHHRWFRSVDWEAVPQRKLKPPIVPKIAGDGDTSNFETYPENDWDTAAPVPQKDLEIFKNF
Conditions: at 0.1 µM.

The target of assay [19] is T7, cAMP-dependent protein kinase catalytic subunit PRKX (Homo sapiens). Conditions: at 1 µM.
For assay [20], the target named is Rho-associated protein kinase 1 (Homo sapiens) (UniProt Q13464). Conditions: at 0.1 µM.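 Also: values are mean percent inhibition of ROCK1.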
Rho-associated protein kinase 1 (Homo sapiens), sequence (Q13464 2-1354 limits assumed): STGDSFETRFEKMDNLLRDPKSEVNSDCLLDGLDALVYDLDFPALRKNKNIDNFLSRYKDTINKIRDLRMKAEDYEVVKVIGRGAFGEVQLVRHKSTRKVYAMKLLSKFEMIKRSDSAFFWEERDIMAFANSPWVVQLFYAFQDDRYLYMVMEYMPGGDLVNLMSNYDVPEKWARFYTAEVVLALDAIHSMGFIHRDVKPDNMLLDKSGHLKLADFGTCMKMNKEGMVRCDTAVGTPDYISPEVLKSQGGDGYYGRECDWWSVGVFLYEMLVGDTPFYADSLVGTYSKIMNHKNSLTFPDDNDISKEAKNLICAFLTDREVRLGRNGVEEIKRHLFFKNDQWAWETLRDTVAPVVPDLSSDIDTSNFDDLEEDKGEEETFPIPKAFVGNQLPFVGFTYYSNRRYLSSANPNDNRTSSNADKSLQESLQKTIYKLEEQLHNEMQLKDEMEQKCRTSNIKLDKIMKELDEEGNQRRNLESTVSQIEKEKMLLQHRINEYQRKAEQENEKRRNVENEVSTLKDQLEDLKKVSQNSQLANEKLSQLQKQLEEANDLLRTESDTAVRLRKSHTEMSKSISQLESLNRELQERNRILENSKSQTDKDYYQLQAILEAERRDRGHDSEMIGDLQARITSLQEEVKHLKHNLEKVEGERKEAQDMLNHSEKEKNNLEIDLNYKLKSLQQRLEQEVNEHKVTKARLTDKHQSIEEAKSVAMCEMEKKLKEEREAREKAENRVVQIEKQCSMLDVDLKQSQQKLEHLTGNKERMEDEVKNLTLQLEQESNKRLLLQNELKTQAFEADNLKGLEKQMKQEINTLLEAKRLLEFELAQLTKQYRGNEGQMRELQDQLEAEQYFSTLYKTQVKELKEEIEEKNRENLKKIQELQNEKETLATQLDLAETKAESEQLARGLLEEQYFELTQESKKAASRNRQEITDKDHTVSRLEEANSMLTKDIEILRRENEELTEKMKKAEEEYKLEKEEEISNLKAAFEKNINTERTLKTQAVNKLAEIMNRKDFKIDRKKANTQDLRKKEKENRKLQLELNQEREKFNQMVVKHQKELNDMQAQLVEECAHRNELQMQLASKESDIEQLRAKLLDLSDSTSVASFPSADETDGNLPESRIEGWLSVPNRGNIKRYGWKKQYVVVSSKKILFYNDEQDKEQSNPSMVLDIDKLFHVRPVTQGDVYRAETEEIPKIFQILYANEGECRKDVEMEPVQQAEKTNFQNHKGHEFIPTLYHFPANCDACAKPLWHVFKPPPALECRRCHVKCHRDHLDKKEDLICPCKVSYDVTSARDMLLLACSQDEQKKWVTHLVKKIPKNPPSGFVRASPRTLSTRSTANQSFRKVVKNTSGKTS

Protein kinase C beta type (Homo sapiens), sequence (P05771 2-671 limits assumed): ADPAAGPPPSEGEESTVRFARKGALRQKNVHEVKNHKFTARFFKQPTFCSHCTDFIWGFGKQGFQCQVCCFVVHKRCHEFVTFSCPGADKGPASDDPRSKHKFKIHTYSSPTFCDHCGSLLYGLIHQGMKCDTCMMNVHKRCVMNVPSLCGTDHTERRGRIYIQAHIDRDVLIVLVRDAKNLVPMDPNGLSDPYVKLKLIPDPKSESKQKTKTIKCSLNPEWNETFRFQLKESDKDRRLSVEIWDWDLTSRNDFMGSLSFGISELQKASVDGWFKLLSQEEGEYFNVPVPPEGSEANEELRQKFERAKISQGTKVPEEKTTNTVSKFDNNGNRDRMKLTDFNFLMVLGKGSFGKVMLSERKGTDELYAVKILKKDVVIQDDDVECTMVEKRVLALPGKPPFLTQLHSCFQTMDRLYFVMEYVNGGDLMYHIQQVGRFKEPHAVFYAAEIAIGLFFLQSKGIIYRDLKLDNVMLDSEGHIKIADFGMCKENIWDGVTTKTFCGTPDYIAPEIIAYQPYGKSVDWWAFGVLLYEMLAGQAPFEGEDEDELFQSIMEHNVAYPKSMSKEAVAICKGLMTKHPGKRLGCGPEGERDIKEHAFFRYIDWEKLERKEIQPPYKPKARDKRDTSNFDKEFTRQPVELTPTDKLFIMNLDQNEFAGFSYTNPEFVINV

The term inhibition denotes the relative decrease from the control value, in per cent. Consider `FC(F)(F)c1cccc(Nc2nccc(-c3cnn4nc(-c5ccccc5)ccc34)n2)c1`, for which the inhibition stood at 1.78% in assay [1]; 0.68% in assay [2]; 0.06% in assay [3]; 1.79% in [4]; 2.39% in assay [5]; 1.28% in assay [6]. Further, the inhibition was determined as 1.35% in assay [7]; 2.1% in [8]; 3.92% in [9]; 1.86% in assay [10]; 1.49% in [11]; 1.55% in assay [12]. The inhibition in assay [13] is 2.61%; in [14], 1.17%; in assay [15], -0.32%; in assay [16] it was 1.44%; in [17], -1.07%; in assay [18], 1.18%. Also, the inhibition was found to be 0.74% in [19] and 0.77% in [20].
On to `COc1ccc2ncn(-c3cc(O[C@H](C)c4ccccc4Cl)c(C(N)=O)s3)c2c1`, for which the inhibition is 2.27% in assay [1]; 4.03% in assay [2]; 3.88% in assay [3]; 2.43% in [4]; 2.69% in assay [5]; 1.24% in [6]. Besides, the inhibition in assay [7] is 2.97%; in [8], -0.01%; in assay [9], -0.79%; in [10] it was -0.02%; in [11], -2.98%; in [12], 0.19%. The inhibition in assay [13] was -0.76%; in assay [14], 3.47%; in assay [15], 3.01%; in [16], 3.48%; in [17], 4.43%; in assay [18], 4.11%. In addition, the results for the inhibition in assay [19] and in [20] were 1.58% and 1.76%, respectively.
